Laboratory results reported in PubChem BioAssay (NCATS).
Where “and” joins values, the source holds several entries; their conditions need not be identical. Equal entries are not always repeated. Inconclusive results are not listed. Calls of active or inactive are those of the source. Unless noted, the call rests on the fitted dose curve; in most records, active means well fitted curve in the direction sought with a large enough effect; inconclusive means small, poorly fitted or top-dose-only effect, or another doubt; inactive means no such curve, though single readings can be large; an effect the other way counts as inactive or inconclusive.

What was measured:
[1] = molecular target: ATP-dependent 6-phosphofructokinase (Trypanosoma brucei brucei) (UniProt O15648); experiment: qHTS Assay to Find Inhibitors of T. brucei phosphofructokinase: hit validation (AID 492961);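 further: luminescence reports ADP formed as PFK phosphorylates fructose-6-phosphate with ATP; series mostly up to about 51 µM; on the % scale 0 is the no-effect control and ±100 the full control effect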
ATP-dependent 6-phosphofructokinase (Trypanosoma brucei brucei), sequence (O15648 whole entry, looked up): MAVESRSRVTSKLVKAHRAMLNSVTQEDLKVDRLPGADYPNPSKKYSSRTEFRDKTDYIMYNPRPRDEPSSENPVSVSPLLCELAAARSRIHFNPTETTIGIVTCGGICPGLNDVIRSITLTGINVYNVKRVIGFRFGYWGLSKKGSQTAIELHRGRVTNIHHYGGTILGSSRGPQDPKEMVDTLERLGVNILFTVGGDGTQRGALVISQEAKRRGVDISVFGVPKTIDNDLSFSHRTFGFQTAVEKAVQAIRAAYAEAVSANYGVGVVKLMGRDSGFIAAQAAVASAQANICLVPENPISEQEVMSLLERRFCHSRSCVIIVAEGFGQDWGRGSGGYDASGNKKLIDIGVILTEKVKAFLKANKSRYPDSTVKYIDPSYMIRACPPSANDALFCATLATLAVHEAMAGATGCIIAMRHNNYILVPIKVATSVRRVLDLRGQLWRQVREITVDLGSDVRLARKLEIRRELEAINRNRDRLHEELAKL
How it was run: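 Percent activity derived from corrected luminescence, normalized between 0x and 1x enzyme controls, then fitted to concentration-response curves. Conditions: 1.25 nM PFK, 0.1 mM ATP, 0.5 mM F6P, 45 min RT.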

[2] = molecular target: Ubiquitin carboxyl-terminal hydrolase 1 (Homo sapiens) (UniProt O94782); experiment: Inhibitors of USP1/UAF1: Pilot qHTS (AID 504865); further: nearly all actives have a fitted effect of over 35% in size; further: potency means the concentration at half of the fitted maximal effect
Ubiquitin carboxyl-terminal hydrolase 1 (Homo sapiens), sequence (O94782 whole entry, looked up): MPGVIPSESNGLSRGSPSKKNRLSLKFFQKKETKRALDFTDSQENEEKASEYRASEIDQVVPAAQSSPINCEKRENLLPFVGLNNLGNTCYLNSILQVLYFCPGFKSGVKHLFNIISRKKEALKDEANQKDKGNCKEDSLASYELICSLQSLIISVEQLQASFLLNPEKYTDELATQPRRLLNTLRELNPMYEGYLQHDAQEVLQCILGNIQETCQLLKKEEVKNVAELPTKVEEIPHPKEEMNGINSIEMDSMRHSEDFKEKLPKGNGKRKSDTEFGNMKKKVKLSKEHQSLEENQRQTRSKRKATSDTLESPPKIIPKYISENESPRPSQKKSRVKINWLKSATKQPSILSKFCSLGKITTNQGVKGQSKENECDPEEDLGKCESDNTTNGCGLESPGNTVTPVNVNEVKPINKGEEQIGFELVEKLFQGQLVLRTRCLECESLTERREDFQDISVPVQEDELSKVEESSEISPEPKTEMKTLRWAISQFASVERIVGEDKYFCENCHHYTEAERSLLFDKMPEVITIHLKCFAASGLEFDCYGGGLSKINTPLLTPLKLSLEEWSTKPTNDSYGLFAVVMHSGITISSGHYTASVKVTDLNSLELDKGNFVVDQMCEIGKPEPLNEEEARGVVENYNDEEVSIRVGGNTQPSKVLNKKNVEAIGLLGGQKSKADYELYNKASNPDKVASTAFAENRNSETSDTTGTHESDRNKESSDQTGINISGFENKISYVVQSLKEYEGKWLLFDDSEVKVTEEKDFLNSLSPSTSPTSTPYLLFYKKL
How it was run: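 USP1/UAF1 complex at 1 nM preincubated 15 min at room temperature with compound, then Ub-Rho substrate added at 150 nM final. Fluorescence (480/540 nm) read kinetically in 50 mM HEPES pH 7.8, 0.5 mM EDTA, 1 mM TCEP, 0.1 mg/ml BSA, 0.01% Tween-20.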

[3] = Validation screen for small molecules that induce genotoxicity in human embryonic kidney (HEK293T) cells expressing luciferase-tagged ELG1 (AID 493106); further: potency means the concentration at half of the fitted maximal effect
How it was run: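 Reporter-gene quantitative HTS in HEK293T cells carrying luciferase-tagged ELG1, whose level climbs under genotoxic stress. Compound exposure lasts 16 hr at 37 °C before luciferase detection.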

[4] = molecular target: ATPase family AAA domain-containing protein 5 (Homo sapiens) (UniProt Q96QE3); experiment: Validation screen for small molecules that inhibit ELG1-dependent DNA repair in human embryonic kidney (HEK293T) cells expressing luciferase-tagged ELG1 (AID 493107);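 further: cells co-treated with the DNA-damaging agent 5-fluorouridine alongside compound; series mostly up to about 46 µM; on the % scale 0 is the no-effect control and ±100 the full control effect; inhibitors lower the ELG1-luciferase luminescence signal; nearly all actives have a fitted effect of over 70% in size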
ATPase family AAA domain-containing protein 5 (Homo sapiens), sequence (Q96QE3 whole entry, looked up, the tested form may be a part): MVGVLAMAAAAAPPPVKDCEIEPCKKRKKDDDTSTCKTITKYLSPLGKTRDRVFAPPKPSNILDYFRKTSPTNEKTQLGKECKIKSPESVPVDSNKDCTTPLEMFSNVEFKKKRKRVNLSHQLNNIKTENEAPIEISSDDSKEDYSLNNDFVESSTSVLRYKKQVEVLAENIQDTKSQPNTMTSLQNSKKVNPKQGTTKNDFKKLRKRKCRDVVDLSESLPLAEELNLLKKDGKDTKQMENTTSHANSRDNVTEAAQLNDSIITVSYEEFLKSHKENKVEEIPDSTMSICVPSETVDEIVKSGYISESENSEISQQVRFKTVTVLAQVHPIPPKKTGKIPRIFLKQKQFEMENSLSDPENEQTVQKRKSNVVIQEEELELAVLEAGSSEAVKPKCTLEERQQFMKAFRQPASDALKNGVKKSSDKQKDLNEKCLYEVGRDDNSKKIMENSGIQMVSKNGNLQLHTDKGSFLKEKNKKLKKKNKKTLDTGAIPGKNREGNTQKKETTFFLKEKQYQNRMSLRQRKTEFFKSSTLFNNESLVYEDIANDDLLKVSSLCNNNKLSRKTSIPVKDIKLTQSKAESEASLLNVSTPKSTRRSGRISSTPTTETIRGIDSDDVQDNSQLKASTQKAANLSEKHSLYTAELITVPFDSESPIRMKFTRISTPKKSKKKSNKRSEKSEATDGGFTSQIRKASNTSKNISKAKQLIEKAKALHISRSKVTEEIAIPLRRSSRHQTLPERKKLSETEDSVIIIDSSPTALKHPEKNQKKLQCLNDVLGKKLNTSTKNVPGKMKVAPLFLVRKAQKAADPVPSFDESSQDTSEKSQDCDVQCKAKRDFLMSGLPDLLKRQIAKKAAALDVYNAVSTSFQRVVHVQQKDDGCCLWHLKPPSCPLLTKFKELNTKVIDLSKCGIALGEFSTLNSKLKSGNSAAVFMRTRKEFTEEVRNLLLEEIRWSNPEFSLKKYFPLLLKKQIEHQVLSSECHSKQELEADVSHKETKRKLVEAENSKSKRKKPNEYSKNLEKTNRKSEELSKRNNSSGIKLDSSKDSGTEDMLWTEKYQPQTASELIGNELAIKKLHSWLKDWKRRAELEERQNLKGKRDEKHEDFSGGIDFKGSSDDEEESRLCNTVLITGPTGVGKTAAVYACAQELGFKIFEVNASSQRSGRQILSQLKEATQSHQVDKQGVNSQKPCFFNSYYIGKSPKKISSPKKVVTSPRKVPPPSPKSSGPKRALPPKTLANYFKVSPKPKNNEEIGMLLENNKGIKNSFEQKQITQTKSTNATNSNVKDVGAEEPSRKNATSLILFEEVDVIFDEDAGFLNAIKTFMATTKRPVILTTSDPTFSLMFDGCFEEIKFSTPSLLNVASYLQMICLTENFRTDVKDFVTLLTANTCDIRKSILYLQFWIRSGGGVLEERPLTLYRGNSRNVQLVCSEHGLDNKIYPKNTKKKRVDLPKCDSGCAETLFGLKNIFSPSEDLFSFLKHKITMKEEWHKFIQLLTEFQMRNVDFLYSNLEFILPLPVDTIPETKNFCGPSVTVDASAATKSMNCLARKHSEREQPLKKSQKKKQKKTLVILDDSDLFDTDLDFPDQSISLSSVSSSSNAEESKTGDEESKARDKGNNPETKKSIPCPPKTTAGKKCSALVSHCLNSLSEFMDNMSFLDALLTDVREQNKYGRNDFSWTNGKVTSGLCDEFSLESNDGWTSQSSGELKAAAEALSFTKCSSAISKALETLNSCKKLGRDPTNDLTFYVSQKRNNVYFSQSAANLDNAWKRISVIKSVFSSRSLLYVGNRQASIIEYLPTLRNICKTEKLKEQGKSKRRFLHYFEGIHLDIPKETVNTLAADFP
How it was run: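 Quantitative HTS in HEK293T cells carrying luciferase-tagged ELG1, stimulated with 5-fluorouridine alongside compound for 16 hr. Loss of luciferase signal marks inhibition of ELG1 response.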

[5] = Nrf2 qHTS screen for inhibitors: Validation (AID 493153; active means well fitted inhibition curve with a large enough effect in the main read-out, with a control signal flat, not every such curve was filed as active); settings: Potency: luciferase luminescence; viability change: measured here: cytotoxicity max response
How it was run: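 Dose-response validation uses reporter A549 cells with firefly luciferase under an antioxidant response element. Compounds stay on cells 18-24 h at 37°C, and luminescence indicates Nrf2-driven transcription.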

[6] = qHTS for Inhibitors of Cell Surface uPA Generation: Validation Assay (AID 493164);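 further: RAW 264.7 macrophage cells exposed to compound for 18 h; 0% is about no effect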
How it was run: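 RAW 264.7, 4000 cells/well, o/n plating; cpd 7-pt 1:5 dilution 2.45 nM–38.3 uM final; 18 h, 37 C/5% CO2; ATP-Lite, 5 s luminescence exposure.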

[7] = molecular target: Galactokinase (Homo sapiens) (UniProt P51570); experiment: qHTS Validation Assay for Inhibitors of Human Galactokinase (GALK) (AID 493189); further: 0% is about no effect
Galactokinase (Homo sapiens), sequence (P51570 whole entry, looked up): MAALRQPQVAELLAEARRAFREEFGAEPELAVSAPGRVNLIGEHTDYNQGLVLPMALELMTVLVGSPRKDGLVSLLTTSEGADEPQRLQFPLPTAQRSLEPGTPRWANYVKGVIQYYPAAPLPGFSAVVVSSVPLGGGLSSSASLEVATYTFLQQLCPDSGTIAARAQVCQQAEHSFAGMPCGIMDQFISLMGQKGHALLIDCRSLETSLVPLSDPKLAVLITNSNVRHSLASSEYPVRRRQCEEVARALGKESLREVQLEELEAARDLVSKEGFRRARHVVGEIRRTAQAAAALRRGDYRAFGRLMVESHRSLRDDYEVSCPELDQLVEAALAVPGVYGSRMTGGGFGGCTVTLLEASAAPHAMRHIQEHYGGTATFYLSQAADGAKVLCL
How it was run: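 GALK (5 nM) with 35 uM ATP and 100 uM galactose in HEPES pH 8.0 with MgCl2, NaCl, DTT and BSA. Reaction ran 1 h at room temperature. Residual ATP read by Kinase-Glo Plus luminescence.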

[8] = Validation screen for small molecules that induce DNA re-replication in SW480 colon adenocarcinoma cells (AID 504364); further: 0% is about no effect
How it was run: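 Cells are treated 48 hr with test compound, stained 40 min with Hoechst at 37 C, and scanned for nuclear fluorescence; compounds inducing re-replication increase nuclei with elevated intensity.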

[9] = molecular target: Peptidyl-prolyl cis-trans isomerase NIMA-interacting 1 (Homo sapiens) (UniProt Q13526); experiment: qHTS Validation Assay to Find Inhibitors of Pin1 (AID 504536; active means well fitted inhibition curve with a large enough effect in the polarisation, with a control signal flat, not every such curve was filed as active; the % refers to the polarisation;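 further: 0% = full Pin1 enzyme wells and -100% = no-enzyme wells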)
Peptidyl-prolyl cis-trans isomerase NIMA-interacting 1 (Homo sapiens), sequence (Q13526 whole entry, looked up): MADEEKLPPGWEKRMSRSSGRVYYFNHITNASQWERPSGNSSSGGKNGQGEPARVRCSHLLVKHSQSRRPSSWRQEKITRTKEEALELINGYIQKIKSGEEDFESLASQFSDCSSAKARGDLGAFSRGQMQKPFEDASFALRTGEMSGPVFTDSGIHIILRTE
How it was run: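 Fluorescence polarization competition: compounds (titration) displace HiFluor-488-labeled Pin1-1b peptide from Pin1 (0.3 uM final) in pH 7.5 HEPES buffer with DTT, 10 min at room temperature; %Activity normalized to no-enzyme wells, curves fitted.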

[10] = molecular target: phosphoglycerate mutase (Leishmania major) (UniProt Q4Q090); experiment: qHTS Validation Assay to Find Inhibitors of Phosphoglycerate Mutase (AID 504548);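 further: end-point luminescence from Kinase-GloPlus after the PGAM reaction; series mostly up to about 58 µM; on the % scale 0 is the no-effect control and ±100 the full control effect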
How it was run: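 L. major PGAM (1.25nM final) was added to substrate buffer and pinned compound, incubated 45 minutes at room temperature, then Kinase-GloPlus added; luminescence read after 10 minutes. Buffer: 100 mM TEA pH 7.6, 5 mM MgCl2, 0.01% Tween-20.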

[11] = qHTS for Inhibitors of ATXN expression: Validation (AID 588378); further: series mostly up to about 57 µM; on the % scale 0 is the no-effect control and ±100 the full control effect; nearly all actives have a fitted effect of over 75% in size
How it was run: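 HEK293 cells carrying ATXN2-firefly luciferase reporter, treated with compound 24 h at 37 °C. Viability read first by CellTiter-Fluor (405/525 nm), then reporter expression by Bright-Glo luminescence; controls were a known ATXN2 expression inhibitor and a luciferase inhibitor.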

[12] = molecular target: Thyrotropin-releasing hormone receptor (Homo sapiens) (UniProt P34981); experiment: qHTS for Small Molecule Agonists and Allosteric Enhancers of Human TRH Receptor: Validation Screen for Agonists (AID 493127;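 active means calcium activation more than 3 SD above the typical response in the agonist read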;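 further: intracellular calcium rise by fluo-8 fluorescence before TRH EC20 addition; 0% is about no effect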); settings: TRH receptor agonist cell assay; at 2 µM; stronger effect = higher value
Thyrotropin-releasing hormone receptor (Homo sapiens), sequence (P34981 whole entry, looked up): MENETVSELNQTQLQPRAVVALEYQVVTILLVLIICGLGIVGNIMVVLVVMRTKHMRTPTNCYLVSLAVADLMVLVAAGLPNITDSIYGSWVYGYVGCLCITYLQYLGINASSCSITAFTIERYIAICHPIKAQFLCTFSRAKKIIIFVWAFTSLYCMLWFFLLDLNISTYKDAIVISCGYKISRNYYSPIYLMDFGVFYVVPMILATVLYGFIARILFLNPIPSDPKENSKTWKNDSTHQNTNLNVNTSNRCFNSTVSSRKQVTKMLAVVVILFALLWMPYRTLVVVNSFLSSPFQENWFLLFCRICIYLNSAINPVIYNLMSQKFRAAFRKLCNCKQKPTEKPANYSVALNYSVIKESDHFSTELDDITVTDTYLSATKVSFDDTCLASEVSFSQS
How it was run: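 Gq-coupled calcium mobilization in TRHR cells after compound addition, monitored kinetically with fluo-8 dye on an FDSS reader.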

[13] = molecular target: DNA dC->dU-editing enzyme APOBEC-3G (Homo sapiens) (UniProt Q9HC16); experiment: qHTS for inhibitors of Vif-A3G interactions: Validation (AID 588379); further: 0% is about no effect
DNA dC->dU-editing enzyme APOBEC-3G (Homo sapiens), sequence (Q9HC16 whole entry, looked up): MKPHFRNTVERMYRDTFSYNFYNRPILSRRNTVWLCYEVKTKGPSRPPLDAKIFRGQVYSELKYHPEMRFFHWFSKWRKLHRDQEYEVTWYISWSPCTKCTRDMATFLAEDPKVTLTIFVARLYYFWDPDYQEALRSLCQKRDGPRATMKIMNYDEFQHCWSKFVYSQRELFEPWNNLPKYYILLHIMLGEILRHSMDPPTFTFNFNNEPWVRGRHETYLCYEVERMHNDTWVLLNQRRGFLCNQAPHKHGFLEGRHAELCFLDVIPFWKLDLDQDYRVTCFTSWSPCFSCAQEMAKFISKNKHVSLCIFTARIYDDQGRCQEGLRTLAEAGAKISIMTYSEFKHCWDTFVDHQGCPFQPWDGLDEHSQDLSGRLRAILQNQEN
How it was run: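 HeLa cells stably expressing Vif and A3G-eYFP, 700 cells/well, incubated overnight at 37 deg C, then exposed to compound overnight at 37 deg C. Inhibition of Vif-mediated degradation read as increased yellow fluorescence (Ex 488/Em 500-530) by laser-scanning cytometry.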

[14] = molecular target: Phosphoglycerate kinase, glycosomal (Trypanosoma brucei brucei) (UniProt P07378); experiment: qHTS Validation Assay to Find Inhibitors of Phosphoglycerate Kinase (AID 504547);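 further: control wells lack PGK and mark full inhibition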
Phosphoglycerate kinase, glycosomal (Trypanosoma brucei brucei), sequence (P07378 whole entry, looked up): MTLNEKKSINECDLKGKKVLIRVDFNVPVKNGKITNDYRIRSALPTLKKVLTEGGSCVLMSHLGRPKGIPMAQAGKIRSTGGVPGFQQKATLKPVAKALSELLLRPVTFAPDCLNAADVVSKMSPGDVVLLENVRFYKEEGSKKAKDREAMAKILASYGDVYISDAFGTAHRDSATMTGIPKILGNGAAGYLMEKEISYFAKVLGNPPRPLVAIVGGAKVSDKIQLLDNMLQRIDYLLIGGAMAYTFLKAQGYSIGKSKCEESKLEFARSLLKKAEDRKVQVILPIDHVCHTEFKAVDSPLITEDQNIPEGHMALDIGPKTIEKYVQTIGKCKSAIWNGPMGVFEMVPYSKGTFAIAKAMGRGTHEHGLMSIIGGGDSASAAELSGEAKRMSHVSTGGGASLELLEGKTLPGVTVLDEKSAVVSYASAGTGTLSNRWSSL
How it was run: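 Substrate/PGK mix plus compound; reaction started with GAPDH (100nM final) to form 1,3-BPG; 60 min RT; Kinase-Glo Plus 10 min; luminescence. TEA 100mM pH 7.6, MgCl2 5mM, Tween-20 0.01%.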

[15] = molecular target: Estrogen receptor (Homo sapiens) (UniProt P03372); experiment: qHTS assay for small molecule antagonists of estrogen receptor alpha signaling (AID 588513; active means well fitted curve in the direction sought with a large enough effect in the signal ratio, with a control signal flat, not every such curve was filed as active; the % refers to the signal ratio; further: on the % scale 0 is the no-effect control and ±100 the full control effect)
How it was run: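 ER-alpha-UAS-bla GripTite HEK 293 cells in 2% charcoal/dextran-treated FBS medium; compounds titrated (1:2, duplicate), then stimulated with 0.5 nM 17-beta-estradiol for 18 h at 37C. CCF4 beta-lactamase fluorescence; Hill-fit IC50 and efficacy.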

[16] = molecular target: Estrogen receptor (Homo sapiens) (UniProt P03372); experiment: qHTS assay for small molecule agonists of estrogen receptor alpha signaling (AID 588514; calls by dose curve;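 further: 0% = vehicle only and 100% = reference agonist; nearly all actives have a fitted effect of over 70% in size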)
How it was run: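 Reporter-gene assay. […] controls beta-lactamase in HEK 293 GripTite cells; after 18 hrs with compound, CCF4 substrate is added for 2 hrs and fluorescence is read.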

[17] = molecular target: Glucocorticoid receptor (Homo sapiens) (UniProt P04150); experiment: qHTS assay for small molecule agonists of glucocorticoid receptor signaling (AID 588532; active means well fitted curve in the direction sought with a large enough effect in the signal ratio, with a control signal flat; the % refers to the signal ratio;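 further: 100% = dexamethasone at 0.1 µM and 0% = DMSO only wells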); settings: HeLa MMTV-bla, beta-lactamase ratio, agonist, 18 h; stronger effect = higher value; percent of dexamethasone control, DMSO zero
How it was run: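 Titration series, up to 92 uM, applied to GRE-bla HeLa cells for 18 h at 37 C. Detection by CCF4 FRET substrate after 2 h at RT.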

CC(c1cc2ccccc2s1)N(O)C(N)=O (configuration not stated)
inactive: outcome [1] | Potency [2]

CCCc1nn(C)c2c(=O)[nH]c(-c3cc(S(=O)(=O)N4CCN(C)CC4)ccc3OCC)nc12
inactive: outcome [1] | Potency [2]

CNC[C@H](O)c1cccc(O)c1
inactive: outcome [1] | Potency [3] | Potency [4] | Potency [5] | outcome [6] | outcome [7] | outcome [8] | outcome [9] | outcome [10] | Potency [2] | outcome [11]
-8.68%: viability change [5]

CCc1ccc(CCOc2ccc(CC3SC(=O)NC3=O)cc2)nc1 (configuration not stated)
inactive: outcome [1] | Potency [2]

CCCc1nc2c(C)cc(-c3nc4ccccc4n3C)cc2n1Cc1ccc(-c2ccccc2C(=O)O)cc1
inactive: outcome [1]
active: Potency [2] 50.1 µM

CC(C)C[C@H](NC(=O)[C@@H](O)[C@H](N)Cc1ccccc1)C(=O)O
inactive: outcome [1] | Potency [3] | Potency [4] | activation [12] 0.938% | outcome [7] | outcome [8] | outcome [10] | Potency [2] | outcome [11] | outcome [13]

CN1CCN(CCCN2c3ccccc3Sc3ccc(C(F)(F)F)cc32)CC1
active: Potency [2] 50.1 µM
inactive: outcome [1] | Potency [3] | outcome [6] | outcome [7] | outcome [8] | outcome [10]

N[C@@H]1CONC1=O
10.9%: viability change [5]
inactive: outcome [1] | Potency [3] | Potency [4] | Potency [5] | outcome [6] | outcome [7] | outcome [8] | outcome [9] | outcome [10] | Potency [2] | outcome [11]

Cc1oncc1C(=O)Nc1ccc(C(F)(F)F)cc1
0.653%: viability change [5]
inactive: outcome [1] | Potency [5] | outcome [6] | outcome [7] | outcome [8] | outcome [9] | outcome [10] | Potency [2] | outcome [11]
active: Potency [3] 2.06 µM

N#Cc1ccc(C(c2ccc(C#N)cc2)n2cncn2)cc1
inactive: outcome [1]

C#Cc1cccc(Nc2ncnc3cc(OCCOC)c(OCCOC)cc23)c1
inactive: outcome [1] | Potency [2]

Cn1cnc([N+](=O)[O-])c1Sc1ncnc2nc[nH]c12
-10.4%: viability change [5]
inactive: Potency [3] | Potency [4] | activation [12] 0.875% | Potency [5] | outcome [6] | outcome [7] | outcome [8] | outcome [14] | outcome [10] | Potency [2] | outcome [11] | Potency [15] | outcome [16] | activation [17] -7.04% and 6.25%

OC(CN1CCC(Cc2ccc(F)cc2)CC1)c1ccc(Cl)cc1 (configuration not stated)
inactive: outcome [1] | Potency [3] | Potency [4] | activation [12] -3.12% | Potency [5] | outcome [6] | outcome [7] | outcome [8] | Potency [2] | outcome [11]
-17.6%: viability change [5]

O=c1n(CCCN2CCN(c3cccc(Cl)c3)CC2)nc2ccccn12
inactive: outcome [1] | Potency [3] | Potency [4] | Potency [5] | outcome [6] | outcome [7] | outcome [8] | outcome [10] | Potency [2] | outcome [11]
-3.91%: viability change [5]

Nc1ccc(S(=O)(=O)Nc2ccnn2-c2ccccc2)cc1
-5.45%: viability change [5]
inactive: outcome [1] | Potency [3] | Potency [4] | activation [12] 1.12% | Potency [5] | outcome [6] | outcome [7] | outcome [8] | outcome [10] | Potency [2] | outcome [11]

Cc1[nH]c(=O)c(C#N)cc1-c1ccc2nccn2c1
inactive: outcome [1] | Potency [3] | activation [12] 0.25% | Potency [5] | outcome [6] | outcome [7] | outcome [8] | outcome [10] | Potency [2]
7.27%: viability change [5]

NCCCC(N)(C(=O)O)C(F)F (configuration not stated)
inactive: outcome [1] | Potency [3] | Potency [4] | activation [12] 0.938% | outcome [6] | outcome [7] | outcome [8] | outcome [14] | outcome [10] | Potency [2] | outcome [11]

NS(=O)(=O)c1cc2c(cc1Cl)NC=NS2(=O)=O
inactive: Potency [3] | Potency [4] | activation [12] 1.12% | Potency [5] | outcome [6] | outcome [7] | outcome [8] | outcome [14] | outcome [10] | Potency [2] | outcome [11] | Potency [15] | outcome [16]
-3.76%: viability change [5]
